Drawing on PubChem BioAssay, this text covers composite z-score and z-score for five compounds.

Calls of active or inactive are those of the source.

The test system of assay [1] is PRMT1 (protein arginine N-methyltransferase 1). The assay can be described thus: PRMT1 binders on small-molecule microarrays, primary screen, biochemical, small-molecule microarray, 635 nm fluorescence (AID 1088).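 Note: binding of Prmt1 protein to compounds spotted on small-molecule microarray slides.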 Particulars: small-molecule microarray binding, higher = more signal.
Assay [2] in a line: yeast growth modulation, basal conditions, primary screen, YJM789 clinical isolate, OD600, 24 h (AID 1089).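 Note: growth of clinical yeast isolate S. cerevisiae YJM 789 seeded 1000 cells per well; test concentration not given here.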 Particulars: S. cerevisiae YJM789 growth, higher = more signal, called active from +8 up or from −8 down.
Assay [3] can be described thus: fission yeast growth modulation, primary screen, strain 972, OD600, 24 h, no modulator (AID 1090).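 Note: basal condition with compound alone and no growth modifier present; test concentration not given here.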 Particulars: S. pombe 972 growth, higher = more signal, called active from +8 up or from −8 down.
Assay [4] is described as follows: S. cerevisiae growth modulation with rapamycin, primary screen, strain BY4716, OD600, 96 h (AID 1091). Note: test concentration not given here. Particulars: higher = more signal, called active from +8 up or from −8 down.
Assay [5] concerns the target Torsin-1A-interacting protein 2 (Homo sapiens) (UniProt Q8NFQ8). The assay is described as follows: LULL1 binders on small-molecule microarray, primary screen, cell lysate, human LULL1 lysate, 635/667 nm fluorescence (AID 1092).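 Note: probe is lysate of COS7 cells overexpressing human LULL1; score merges per-feature 667 nm fluorescence with signal-to-noise.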 Particulars: hLULL1 lysate binding, 635 nm fluorescence, higher = more signal.
Assay [6] in a line: E. coli growth modulation, two-sided OD650, primary screen, E. coli filamentation project, strain DRC41, 24 h (AID 1093).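 Note: MC1000 strain lacking acrAB efflux and sulA so SOS filamentation is blocked; test concentration not given here.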 The note with it: OD650, 24 h, higher = more signal, called active from +8 up or from −8 down.
A short description of assay [7]: small-molecule microarray binders of probe aLefty2, primary screen, biochemical, biotinylated probe, 635/667 nm fluorescence (AID 1094).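 Note: score merges spot fluorescence near 667 nm with spot signal-to-noise ratio.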 Particulars: higher = more signal.
For assay [8], the system named is Noggin (protein binding on small-molecule microarray). The assay is described as follows: Noggin binders on small-molecule microarray, primary screen, biochemical, 635/667 nm fluorescence (AID 1095).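 Note: score merges 667 nm feature fluorescence with signal to noise over triplicate slides.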 The note with it: 635 nm fluorescence, higher = more signal.
The target of assay [9] is Neurogenic locus notch homolog protein 3 (Homo sapiens) (UniProt Q9UM47). The assay is described as follows: NOTCH3 binders on small-molecule microarray, primary screen, biochemical, 635/667 nm fluorescence (AID 1096). The note with it: NOTCH3 binding, 635 nm fluorescence, higher = more signal.
Neurogenic locus notch homolog protein 3 (Homo sapiens), sequence (Q9UM47 whole entry, looked up): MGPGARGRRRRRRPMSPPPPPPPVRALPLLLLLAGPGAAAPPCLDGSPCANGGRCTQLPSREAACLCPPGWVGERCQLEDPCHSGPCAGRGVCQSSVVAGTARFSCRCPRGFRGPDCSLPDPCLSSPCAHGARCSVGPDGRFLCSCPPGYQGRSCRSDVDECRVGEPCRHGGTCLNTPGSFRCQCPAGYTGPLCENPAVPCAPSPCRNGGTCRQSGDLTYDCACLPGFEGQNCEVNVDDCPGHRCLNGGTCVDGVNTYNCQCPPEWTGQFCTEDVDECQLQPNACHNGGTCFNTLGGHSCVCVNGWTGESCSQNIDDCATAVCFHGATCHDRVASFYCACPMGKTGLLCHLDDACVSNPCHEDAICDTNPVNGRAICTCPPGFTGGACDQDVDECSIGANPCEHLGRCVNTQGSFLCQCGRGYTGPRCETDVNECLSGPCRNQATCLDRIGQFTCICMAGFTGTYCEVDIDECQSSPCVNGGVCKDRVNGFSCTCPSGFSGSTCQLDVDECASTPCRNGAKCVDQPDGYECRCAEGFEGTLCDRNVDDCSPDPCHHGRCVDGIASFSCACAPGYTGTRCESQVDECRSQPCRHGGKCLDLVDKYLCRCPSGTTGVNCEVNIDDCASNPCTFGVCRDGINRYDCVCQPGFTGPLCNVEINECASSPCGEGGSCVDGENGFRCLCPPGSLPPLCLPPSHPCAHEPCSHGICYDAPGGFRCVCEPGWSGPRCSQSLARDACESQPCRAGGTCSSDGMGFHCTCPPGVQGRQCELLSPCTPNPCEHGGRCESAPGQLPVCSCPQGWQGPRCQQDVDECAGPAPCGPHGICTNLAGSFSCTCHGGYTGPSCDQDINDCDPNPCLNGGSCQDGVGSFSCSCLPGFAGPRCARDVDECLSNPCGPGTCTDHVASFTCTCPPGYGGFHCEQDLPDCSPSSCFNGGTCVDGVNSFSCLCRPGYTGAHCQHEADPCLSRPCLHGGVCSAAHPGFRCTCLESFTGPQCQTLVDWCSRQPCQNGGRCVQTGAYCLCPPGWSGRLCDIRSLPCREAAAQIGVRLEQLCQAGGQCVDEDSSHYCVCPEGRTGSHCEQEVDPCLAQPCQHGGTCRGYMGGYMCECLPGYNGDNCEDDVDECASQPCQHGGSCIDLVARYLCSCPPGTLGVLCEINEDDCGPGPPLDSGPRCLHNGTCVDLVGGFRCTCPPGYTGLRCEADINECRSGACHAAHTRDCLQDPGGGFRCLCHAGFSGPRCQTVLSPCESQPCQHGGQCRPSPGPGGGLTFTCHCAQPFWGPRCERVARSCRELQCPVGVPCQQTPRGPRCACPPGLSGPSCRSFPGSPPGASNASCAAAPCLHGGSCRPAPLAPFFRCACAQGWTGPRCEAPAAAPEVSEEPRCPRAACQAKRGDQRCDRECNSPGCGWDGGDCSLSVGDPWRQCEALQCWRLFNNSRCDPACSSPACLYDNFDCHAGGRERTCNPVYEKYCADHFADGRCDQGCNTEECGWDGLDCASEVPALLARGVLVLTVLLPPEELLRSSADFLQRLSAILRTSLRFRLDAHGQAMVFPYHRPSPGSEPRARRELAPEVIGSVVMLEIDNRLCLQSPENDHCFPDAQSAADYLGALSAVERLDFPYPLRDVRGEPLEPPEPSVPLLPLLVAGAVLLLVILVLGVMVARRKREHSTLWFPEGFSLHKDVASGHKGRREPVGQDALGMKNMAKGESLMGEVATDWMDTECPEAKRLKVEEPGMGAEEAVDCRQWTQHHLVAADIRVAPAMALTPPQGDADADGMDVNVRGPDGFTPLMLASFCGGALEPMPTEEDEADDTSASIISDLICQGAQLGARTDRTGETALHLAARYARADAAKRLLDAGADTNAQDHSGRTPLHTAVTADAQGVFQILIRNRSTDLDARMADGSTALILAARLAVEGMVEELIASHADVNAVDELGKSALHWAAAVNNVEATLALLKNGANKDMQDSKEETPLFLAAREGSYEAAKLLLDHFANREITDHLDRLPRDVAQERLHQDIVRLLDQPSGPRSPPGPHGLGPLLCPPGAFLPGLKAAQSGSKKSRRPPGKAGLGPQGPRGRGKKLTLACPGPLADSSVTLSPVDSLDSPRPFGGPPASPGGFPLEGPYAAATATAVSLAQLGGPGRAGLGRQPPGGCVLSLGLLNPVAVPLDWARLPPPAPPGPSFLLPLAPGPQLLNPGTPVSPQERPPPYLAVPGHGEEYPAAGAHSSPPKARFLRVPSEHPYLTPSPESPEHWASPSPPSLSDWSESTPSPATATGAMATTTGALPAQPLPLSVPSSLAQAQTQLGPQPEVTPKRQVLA
The nature of assay [10]: small-molecule microarray binders of probe aEGFR, primary screen, biochemical, biotinylated probe, 635/667 nm fluorescence (AID 1097).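 Note: probe is a biotinylated anti-EGFR antibody binding compounds printed on slides; score combines fluorescence near 667 nm and signal to noise of each spot.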 The note with it: higher = more signal.
For assay [11], the system named is Plasmodium falciparum Sir2 (PF13_0152, Sir2A). The assay is described as follows: pfSir2 binders on small-molecule microarrays, primary screen, biochemical, small-molecule microarray, 635 nm fluorescence (AID 1098).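 Note: score merges spot fluorescence intensity with its signal-to-noise ratio.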 The note with it: small-molecule microarray binding, fluorescence 635 nm; higher = more signal.
Assay [12] is described as follows: small-molecule microarray binders of probe aDKK1, primary screen, biochemical, biotinylated probe, 635/667 nm fluorescence (AID 1099).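 Note: score merges 667nm spot fluorescence with signal to noise across triplicate slides; reference of the scale not given here.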 Particulars: higher = more signal.
Assay [13] can be described thus: small-molecule microarray binders of probe aCHRDL2, primary screen, biochemical, biotinylated probe, 635/667 nm fluorescence (AID 1100). The note with it: higher = more signal.
A short description of assay [14]: splicing luciferase reporter signal modulators, primary screen, spliceosome inhibition project, cell-based, HEK293, splice +/- reporter (AID 1101).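 Note: HEK293 cells carrying a splicing-competent luciferase reporter gene; test concentration not given here.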 Particulars: luminescence, 24 h, higher = more signal, called active from +8 up or from −8 down.
For assay [15], the target named is Fibroblast growth factor 10 (Homo sapiens) (UniProt O15520). The assay is described as follows: FGF10 binders on small-molecule microarrays, primary screen, biochemical, small-molecule microarray, 635 nm fluorescence (AID 1102). The note with it: FGF10 binding, fluorescence 635 nm, higher = more signal.
Fibroblast growth factor 10 (Homo sapiens), sequence (O15520 whole entry, looked up): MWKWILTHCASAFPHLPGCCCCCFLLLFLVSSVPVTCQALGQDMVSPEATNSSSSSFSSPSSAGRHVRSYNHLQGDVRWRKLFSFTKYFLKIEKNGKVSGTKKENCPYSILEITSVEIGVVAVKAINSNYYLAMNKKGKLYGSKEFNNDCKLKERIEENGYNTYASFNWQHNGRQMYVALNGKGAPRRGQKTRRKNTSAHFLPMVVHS
For assay [16], the system named is glycogen synthase kinase-3 (GSK3A per assay name; protocol says GSK3B). The assay is described as follows: GSK3 binders on small-molecule microarrays, primary screen, biochemical, small-molecule microarray, 635 nm fluorescence, GSK3A (AID 1103). Note: the record names both GSK3A and GSK3B. The note with it: small-molecule microarray binding, fluorescence 635 nm; higher = more signal.
Assay [17] concerns the target Epidermal growth factor receptor (Homo sapiens) (UniProt P00533). The assay can be described thus: EGFR binders on small-molecule microarrays, primary screen, biochemical, small-molecule microarray, 635 nm fluorescence (AID 1104).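 Note: score merges 667 nm emission intensity with spot signal to noise over triplicate slides.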 Particulars: EGFR binding, higher = more signal.
In assay [18] the target is Follistatin-related protein 3 (Homo sapiens) (UniProt O95633). The assay can be described thus: FSTL3 binders on small-molecule microarrays, primary screen, biochemical, small-molecule microarray, 635 nm fluorescence (AID 1105).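 Note: score merges emission near 667 nm and signal to noise per printed spot across three slides.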 The note with it: FSTL3 binding, higher = more signal.
Follistatin-related protein 3 (Homo sapiens), sequence (O95633 whole entry, looked up): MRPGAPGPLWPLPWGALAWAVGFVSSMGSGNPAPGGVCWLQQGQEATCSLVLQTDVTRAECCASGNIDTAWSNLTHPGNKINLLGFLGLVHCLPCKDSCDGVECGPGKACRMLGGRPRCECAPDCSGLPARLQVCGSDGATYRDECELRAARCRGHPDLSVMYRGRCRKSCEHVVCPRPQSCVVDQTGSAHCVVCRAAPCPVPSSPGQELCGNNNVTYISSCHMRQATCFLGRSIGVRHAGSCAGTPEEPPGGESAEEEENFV
Assay [19] has as its target Dickkopf-related protein 1 (Homo sapiens) (UniProt O94907). The assay can be described thus: DKK1 binders on small-molecule microarrays, primary screen, biochemical, small-molecule microarray, 635 nm fluorescence scan (AID 1106).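 Note: score merges emission near 667 nm with signal to noise over three replicate slides.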 The note with it: DKK1 binding, higher = more signal.
For assay [20], the system named is Inhibin beta A chain (activin A). The assay is described as follows: INHBA (activin A) binders on microarrays, primary screen, biochemical, small-molecule microarray, 635 nm fluorescence scan (AID 1107).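 Note: mouse activin A protein probed at 4.33 µg/mL on printed slides; score merges bound-protein fluorescence near 667 nm with spot signal-to-noise.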 The note with it: small-molecule microarray binding, higher = more signal.

Dickkopf-related protein 1 (Homo sapiens), sequence (O94907 whole entry, looked up): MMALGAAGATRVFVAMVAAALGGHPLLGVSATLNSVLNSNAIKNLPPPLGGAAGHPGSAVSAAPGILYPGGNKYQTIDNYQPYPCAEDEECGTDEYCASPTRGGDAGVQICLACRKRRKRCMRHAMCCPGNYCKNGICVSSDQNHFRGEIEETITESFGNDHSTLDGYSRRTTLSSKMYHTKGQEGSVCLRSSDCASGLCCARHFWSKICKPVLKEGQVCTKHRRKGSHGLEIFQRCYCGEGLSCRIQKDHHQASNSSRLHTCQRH
Torsin-1A-interacting protein 2 (Homo sapiens), sequence (Q8NFQ8 whole entry, looked up): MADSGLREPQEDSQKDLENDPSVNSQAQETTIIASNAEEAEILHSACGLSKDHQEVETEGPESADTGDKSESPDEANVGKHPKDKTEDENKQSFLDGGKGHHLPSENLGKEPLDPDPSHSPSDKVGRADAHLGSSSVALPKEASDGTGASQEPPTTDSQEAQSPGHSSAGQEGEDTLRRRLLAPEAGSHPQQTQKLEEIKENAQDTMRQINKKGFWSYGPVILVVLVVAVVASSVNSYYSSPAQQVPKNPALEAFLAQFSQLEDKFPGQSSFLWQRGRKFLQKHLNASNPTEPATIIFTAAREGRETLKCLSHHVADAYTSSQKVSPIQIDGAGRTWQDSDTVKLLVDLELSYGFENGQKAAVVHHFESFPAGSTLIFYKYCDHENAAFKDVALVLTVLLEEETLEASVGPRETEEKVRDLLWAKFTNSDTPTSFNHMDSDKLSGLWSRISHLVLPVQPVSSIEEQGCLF
Epidermal growth factor receptor (Homo sapiens), sequence (P00533 whole entry, looked up): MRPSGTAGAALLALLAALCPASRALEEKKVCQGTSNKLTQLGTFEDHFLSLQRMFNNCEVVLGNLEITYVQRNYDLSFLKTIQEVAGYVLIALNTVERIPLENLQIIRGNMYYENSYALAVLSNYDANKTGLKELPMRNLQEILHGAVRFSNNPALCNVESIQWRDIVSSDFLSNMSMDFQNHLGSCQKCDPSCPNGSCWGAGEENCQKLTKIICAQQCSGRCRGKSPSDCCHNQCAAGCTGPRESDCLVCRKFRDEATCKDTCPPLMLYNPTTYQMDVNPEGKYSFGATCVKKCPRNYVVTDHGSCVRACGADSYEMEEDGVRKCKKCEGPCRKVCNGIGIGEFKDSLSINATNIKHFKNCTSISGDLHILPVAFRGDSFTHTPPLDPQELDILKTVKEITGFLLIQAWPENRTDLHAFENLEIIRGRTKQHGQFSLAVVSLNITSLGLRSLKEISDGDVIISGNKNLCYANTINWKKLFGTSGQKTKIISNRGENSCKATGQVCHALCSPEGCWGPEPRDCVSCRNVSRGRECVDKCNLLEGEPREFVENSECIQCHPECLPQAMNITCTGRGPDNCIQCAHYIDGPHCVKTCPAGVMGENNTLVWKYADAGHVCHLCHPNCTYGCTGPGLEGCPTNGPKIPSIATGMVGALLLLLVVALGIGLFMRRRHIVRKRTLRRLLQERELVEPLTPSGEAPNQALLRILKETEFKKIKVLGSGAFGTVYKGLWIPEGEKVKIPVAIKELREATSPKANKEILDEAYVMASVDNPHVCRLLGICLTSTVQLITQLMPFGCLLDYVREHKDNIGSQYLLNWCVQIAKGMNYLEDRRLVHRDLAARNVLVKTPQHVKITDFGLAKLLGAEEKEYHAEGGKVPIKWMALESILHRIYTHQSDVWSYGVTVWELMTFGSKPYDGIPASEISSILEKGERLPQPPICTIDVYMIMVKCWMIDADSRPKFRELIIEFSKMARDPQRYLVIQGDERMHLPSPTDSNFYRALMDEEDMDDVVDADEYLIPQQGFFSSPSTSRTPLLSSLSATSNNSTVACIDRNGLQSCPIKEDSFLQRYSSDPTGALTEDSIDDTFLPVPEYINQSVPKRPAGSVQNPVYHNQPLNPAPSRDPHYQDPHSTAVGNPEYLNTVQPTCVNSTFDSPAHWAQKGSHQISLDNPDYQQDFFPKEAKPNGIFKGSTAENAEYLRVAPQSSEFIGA

With `CCCC=C(CCC)[C@@H](NC(=O)c1ccccc1)c1ccc(C(=O)OC)cc1`, the composite z-score in assay [1] came out at 0.661; in assay [5], 2.56; in [7], 0.688; in assay [8], 0.748; in assay [9], 0.997; in assay [10], 0.23. Further, the composite z-score in assay [11] was 0.578; in assay [12], 0.374; in assay [13], -0.0902; in assay [15], 1; in assay [16], 0.294; in assay [17], 0.891. Moreover, the results for the composite z-score in assay [18], in assay [19] and in assay [20] were 0.806, 0.162 and 0.613, respectively. Also, the z-score in [2] is -0.532 (inactive); in assay [3], -1.5 (inactive); in assay [4], -0.938 (inactive); in assay [6], 0.689 (inactive); in assay [14], -1.98 (inactive).
With `C=C(/C(=C/C[C@H](OC(=O)c1ccncc1)c1ccccc1OCCO)c1cc(C(=O)OC)ccc1OC)C(C)C`, the composite z-score was 1.43 in [1]; 2.74 in assay [5]; -0.159 in [7]; 0.691 in assay [8]; 1.13 in assay [9]; -0.112 in assay [10]. Moreover, the composite z-score was 0.748 in assay [11]; -0.0168 in [12]; 0.253 in [13]; 1.54 in assay [15]; 0.33 in [16]; -0.105 in [17]. For the same compound, the composite z-score in [18] is 1.1; in assay [19], 0.599; in [20], 1.25. Also, the z-score in [2] was 0.363 (inactive); in assay [3], 0.115 (inactive); in [4], 2.11 (inactive); in [6], 0.329 (inactive); in assay [14] it was -0.361 (inactive).
Take `C=CCC(OC(C)=O)[C@@H]1[C@@H](N(Cc2ccc(-c3cccc(C(F)(F)F)c3)o2)C(=O)Cc2ccc(F)cc2)c2cc(OCCCO)ccc2N1C(=O)c1ccc2ccccc2n1` (stereo not given in full): the composite z-score was -1.08 in assay [1]; -0.452 in [5]; -0.0415 in assay [7]; -0.436 in [8]; -0.768 in assay [9]; -0.157 in [10]. For the same compound, the composite z-score in assay [11] was -0.106; in assay [12] it was 0.0195; in assay [13], 0.416; in assay [15], -0.218; in assay [16], -1.85; in assay [17], -0.35. In addition, the composite z-score in assay [18] is -0.281; in assay [19], -0.0545; in assay [20] it was 1.58. Besides, the z-score in [2] was -0.203 (inactive); in assay [3] it was 0.15 (inactive); in assay [4], -0.522 (inactive); in assay [6], -1.08 (inactive); in assay [14], -0.362 (inactive).
As for `C=CCOC(=O)[C@H]1[C@@H]2C(=O)O[C@@H](c3ccccc3)[C@@H](c3ccccc3)N2[C@@H](c2ccc(OCCOC(=O)[C@@H]3C[C@@H]4C(=O)N[C@@H](CC(C)C)C(=O)N4[C@@H]3c3ccc(O)cc3)cc2)[C@]12C(=O)Nc1ccc(I)cc12`, the composite z-score in assay [1] is 1.58; in assay [5], 2.44; in [7], -0.103; in [8] it was 1.23; in assay [9], 0.752; in assay [10], 0.006. Also, the composite z-score in [11] was 1.09; in assay [12], 0.0615; in assay [13], -0.0756; in [15], 0.649; in assay [16], 1.13; in assay [17], 0.993. Besides, the values for the composite z-score in [18], in assay [19] and in assay [20] were 0.644, 0.928 and -0.0053, respectively. The z-score in assay [2] is -3.69 (inactive); in assay [3], 0.698 (inactive); in assay [4], 3.36 (inactive); in assay [6], 0.452 (inactive); in [14] it was -1.41 (inactive).
Regarding `COCC1=C([C@H](O)CCc2ccccc2)[C@H](CO)n2c(=O)n(-c3ccccc3)c(=O)n2C1`, the composite z-score was -0.872 in assay [1]; -0.728 in assay [5]; -0.0146 in assay [7]; -0.0338 in assay [8]; -0.907 in [9]; -0.253 in assay [10]. The composite z-score in assay [11] was -0.285; in assay [12] it was -0.412; in assay [13], -0.39; in [15], -0.187; in assay [16], -0.295; in assay [17], 0.445. Besides, the results for the composite z-score in [18], in assay [19] and in assay [20] were -0.41, 0.353 and 0.785, respectively. Also, the z-score in assay [2] is -1.47 (inactive); in assay [3], -1.41 (inactive); in assay [4] it was -0.259 (inactive); in [6] it was 2.86 (inactive); in assay [14], -1.12 (inactive).
